Laboratory results as given in publication PMC4336329 (PLoS ONE, 2015).
Among all 310,000 compounds or so, about 14,000 (4.5%) showed an effect of 50% or more. The effect is printed as a negative number. The full list was thinned out, with strong results kept by preference.

Each molecule was assayed against human ether-à-go-go-related gene (hERG) potassium channel (human, UniProt Q12809) (assay: primary screen, population patch clamp on CHO cells stably expressing hERG; higher = less effect of the substance).
Chain of human ether-à-go-go-related gene (hERG) potassium channel (Q12809 whole entry, looked up): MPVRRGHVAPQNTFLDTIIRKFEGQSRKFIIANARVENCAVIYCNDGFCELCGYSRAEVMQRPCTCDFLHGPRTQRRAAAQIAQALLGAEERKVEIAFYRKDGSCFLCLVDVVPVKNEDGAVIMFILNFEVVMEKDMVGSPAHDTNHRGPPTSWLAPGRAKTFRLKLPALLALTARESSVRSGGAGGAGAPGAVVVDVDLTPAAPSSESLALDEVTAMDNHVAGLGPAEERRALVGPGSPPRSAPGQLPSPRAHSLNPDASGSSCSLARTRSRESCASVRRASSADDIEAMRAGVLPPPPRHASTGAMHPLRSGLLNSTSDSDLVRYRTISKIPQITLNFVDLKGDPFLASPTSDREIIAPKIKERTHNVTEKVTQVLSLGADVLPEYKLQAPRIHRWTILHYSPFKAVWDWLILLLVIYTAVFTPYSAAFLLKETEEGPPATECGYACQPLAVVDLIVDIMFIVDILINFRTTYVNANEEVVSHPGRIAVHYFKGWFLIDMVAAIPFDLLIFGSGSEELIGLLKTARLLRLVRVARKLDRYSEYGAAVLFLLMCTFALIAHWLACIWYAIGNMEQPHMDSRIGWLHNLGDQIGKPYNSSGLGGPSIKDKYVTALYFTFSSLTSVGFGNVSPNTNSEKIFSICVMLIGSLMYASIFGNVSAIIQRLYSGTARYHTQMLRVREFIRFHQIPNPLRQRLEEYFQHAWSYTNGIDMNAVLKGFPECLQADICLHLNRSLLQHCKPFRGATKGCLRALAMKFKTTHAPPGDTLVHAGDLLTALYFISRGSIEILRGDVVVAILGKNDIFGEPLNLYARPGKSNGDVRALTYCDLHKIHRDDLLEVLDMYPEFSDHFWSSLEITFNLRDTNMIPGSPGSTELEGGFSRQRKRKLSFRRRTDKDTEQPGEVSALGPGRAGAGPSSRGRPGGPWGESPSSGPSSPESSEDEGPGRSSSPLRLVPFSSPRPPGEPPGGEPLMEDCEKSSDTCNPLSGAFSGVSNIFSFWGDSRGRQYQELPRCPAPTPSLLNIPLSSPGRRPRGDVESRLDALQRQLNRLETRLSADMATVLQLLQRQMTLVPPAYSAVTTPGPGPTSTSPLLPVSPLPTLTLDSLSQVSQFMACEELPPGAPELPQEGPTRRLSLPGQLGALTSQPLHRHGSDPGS
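Note: peak tail current of the secondary pulse compared with the same well before compound.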

| Compound | hERG current change (%, negative = inhibition) at 10uM |
| --- | --- |
| CCc1ccc(NC(=S)N(CCN2CCCCC2)Cc2ccco2)cc1 | -75.4% |
| O=S(=O)(c1cc(C(F)(F)F)ccc1Cl)N1CCN(c2ccccn2)CC1 | -26.3% |
| OC1(c2cccc(C(F)(F)F)c2)CCN(Cc2nc(-c3cnccn3)no2)CC1 | -0.399% |
| CCCCCN=CC1=C(O)CC(c2ccccc2)CC1=O (stereo not shown) | -6.98% |
| Cc1ccc(Oc2nc3ccccc3n3cccc23)cc1 | -10.1% |
| O=C(CSc1cccc2cccnc12)N/N=C/c1cccc(O)c1 | 2.95% |
| CCNC(=S)NNC(=O)CCn1cc(C)cn1 | 20.7% |
| O=C(Oc1c(-c2ccccc2)c(=O)n2c3c(cccc13)CC2)c1ccco1 | -62% |
| COCCNC(=O)/C(C#N)=C/c1c(N2CCN(c3ccccc3)CC2)nc2ccccn2c1=O | -20.7% |
| Cc1ccc(SCc2ccc(C(=O)NCc3cccnc3)cc2)cc1 | 3.85% |
| COc1ccc(Cc2nc3ccc(C(=O)N4CCCCC4CCO)cc3o2)cc1 (stereo not shown) | 4.93% |
| Cc1ccc(COC(=O)c2cc(S(=O)(=O)N3CCCCC3)ccc2N2CCOCC2)cc1 | -13.9% |
| CC(C)N1CCc2c(sc(NC(=O)c3nc4ccccc4s3)c2C(N)=O)C1.Cl | -45.1% |
| Cc1nc(-c2ccc(NC(=O)c3ccc(Br)o3)cc2)cs1 | 4.44% |
| O=C(C1=C[C@@H](C2CC2)C[C@@H](OCc2ccc(CO)cc2)O1)N1CCN(Cc2ccc3c(c2)OCO3)CC1 | -51.7% |
| Cc1cc(Cl)c2oc(C(=O)N(C)CCCCN3CCOCC3)c(C)c2c1 | -46% |
| O=C(C1=C[C@H](c2ccc(C(F)(F)F)cc2)C[C@H](OCc2ccc(CO)cc2)O1)N1CCCCCCC1 | -17.7% |
| COC(=O)C1=C(C(=O)OC)[C@@H]2N(C)c3ccccc3[C@@]23C[C@@H](C(=O)OC)N(C(=O)c2ccco2)C3=N1 | -13.9% |
| COc1ccc(-c2nc(C(=O)NCC3CCCO3)cc3c2[nH]c2ccccc23)cc1 (stereo not shown) | -2.81% |
| O=C(Cn1nc(-c2ccc(Cl)cc2)ccc1=O)NCCCN1CCN(Cc2ccccc2)CC1 | -64.2% |
| O=C(O)Cc1nc2nc3c(c(=O)n2[nH]1)CCCC3 | 16.3% |

| Compound | hERG current change (%, negative = inhibition) at 10uM |
| --- | --- |
| CCc1ccc(C(=O)COC(=O)CNC(=O)COc2ccccc2)cc1 | -57.4% |
| Cc1cc(Oc2ccc(=O)n(C)n2)nc(SCc2ccccc2)n1 | 25.7% |
| Cc1ccc(NC(=O)c2ccc(Cl)c(N3C(=O)C=CC3=O)c2)cc1 | -0.826% |
| Cc1cc(=O)oc2c(C)c(OCC(=O)Nc3cccnc3)ccc12 | -25.3% |
| CC(C)C(C(=O)NC1CCCCC1)N(CC1CCCO1)C(=O)CNS(=O)(=O)c1ccc(F)cc1 (stereo not shown) | -7.17% |
| O=C(NCc1ccco1)c1noc2c1CCCC2 | -3.59% |
| O=[N+]([O-])c1cccc(/C=N/NC2=NCCCCC2)c1 | -83% |
| CCOC(=O)c1cc2c(=O)n3ccccc3nc2n(Cc2ccco2)c1=NC(=O)c1ccccc1OC | -68.9% |
| Cc1ccc(S(=O)(=O)NC2(C(F)(F)F)NC(=O)N(c3ccc(F)cc3)C2=O)cc1 (stereo not shown) | 9.68% |
| CCOC(=O)c1cccc(NC(=O)CCn2cccc2)c1 | -27.7% |
| COc1cc(CNC(=O)CCn2nc(C)c3c(C)n(-c4ccccc4)nc3c2=O)cc(OC)c1OC | 12% |
| CC(=O)Nc1ccccc1NC(=O)COc1cccc2ccccc12 | 18.9% |
| CCN1CCN(CCCOc2ccccc2-c2ccccc2)CC1.O=C(O)C(=O)O | -66.6% |
| COc1ccc(N(CC(=O)Nc2ccc(F)cc2F)S(=O)(=O)c2c(C)nn(C)c2C)cc1 | -12.4% |
| Cc1nc(CN2CCN(C(=O)c3ccc(C(C)(C)C)cc3)CC2)cs1.Cl | -3.25% |
| O=C(c1ccccc1Cc1ccccc1)N1CCN(S(=O)(=O)c2ccccc2)CC1 | -6.88% |
| Cc1ccc(Nc2nc(-c3ccc(F)cc3)cs2)nc1 | 17.1% |
| Cc1ccc(-c2nnc(OCc3cccnc3)c3ccccc23)cc1 | -75.7% |
| NC(=S)Nc1ncc(C(F)(F)F)cc1Cl | 12.2% |
| CC(=O)Oc1ccc2ccccc2c1C(NC(=O)Cc1ccccc1)c1ccccc1Cl (stereo not shown) | 7.9% |
| Cc1ccsc1C1C(C#N)=C(N)Oc2n[nH]c(C)c21 (stereo not shown) | 18.7% |

| Compound | hERG current change (%, negative = inhibition) at 10uM |
| --- | --- |
| COc1ccc(C(=O)NC(C)c2nnc(SCC(=O)Nc3nc4ccccc4s3)n2C)cc1 (stereo not shown) | -59.4% |
| Cc1ccc(C(CNS(=O)(=O)c2ccc(Br)cc2)N2CCN(C)CC2)cc1 (stereo not shown) | -72.4% |
| Cc1cc(C)c(C(=O)N2CCCC(Nc3ccc(F)cc3)C2)o1 (stereo not shown) | 9.39% |
| CC(C)c1ccc(NC2CCCN(C(=O)CCN3CCOCC3)C2)cc1 (stereo not shown) | 0.518% |
| Cc1ccc(-n2nc3c(N4CCC(C(=O)N5CCC(C(N)=O)CC5)CC4)nnc(C)c3c2C)cc1 | 12% |
| COc1ccc(-n2c(C)cc(C(=O)COC(=O)c3cc(NC(=O)c4cccs4)c(OC)c(OC)c3)c2C)cc1 | 6.03% |
| CN1C(C(=O)NCCc2cccs2)CC2Cn3c(nc4cc(Cl)c(Cl)cc43)C21 (stereo not shown) | -63.6% |
| Cc1ccc(C2=NNC(C(O)C(O)C(O)CO)S2)cc1 (stereo not shown) | 11.6% |
| O=C(NCC1CC1)c1onc(CSc2nc3ccccc3[nH]2)c1C(=O)NCC1CC1 | -69.8% |
| CC[C@]12CCCN3CCc4c(n(c5ccccc45)C(=O)C1)[C@@H]32 | -75% |
| CCN(CC(=O)Nc1c(F)cccc1F)C(=O)CCC(=O)c1ccc(F)cc1 | -12.1% |
| O=S(=O)(CCc1nc2ccccc2o1)c1ccc(Cl)c(Cl)c1 | 13.4% |
| Cc1nc2ccccc2n1CCOc1ccc(F)cc1 | -19.8% |
| CC(Sc1nc(=O)cc(N)n1CCc1ccccc1)C(=O)NCc1ccccc1 (stereo not shown) | 3.18% |
| O=C(CSCc1ccccc1)Nc1ccc(F)c(F)c1 | -3.2% |
| COCCN1CCN(Cc2cn(C)nc2-c2ccc(Oc3ccccc3)cc2)CC1 | -65.2% |
| CCc1noc(C)c1C(=O)OCC(=O)NC(=O)c1ccccc1OC | 12.5% |
| CC1CCCN(C(=O)COC(=O)c2cc([N+](=O)[O-])ccc2N2CCOCC2)C1 (stereo not shown) | -14.6% |
| CN1CC(C(=O)c2cccc(C(F)(F)F)c2)C(c2ccc(Cl)cc2)C1 (stereo not shown) | -20% |
